Compounds without any hit were thinned out: in the full panel of roughly 83,000, 20% have a hit.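 Percent growth is the endpoint: 0 to 100 indicates growth inhibition (40 means 60% inhibition), 0 means no net growth, and negative values indicate cell death.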 Unmarked numbers belong to inactive results. Calls of active or inactive are those of the source. Rule for the calls: active = growth percent below 10; inactive = the rest.
Tests used:
Experiment in all cases: NCI-60 one-dose screen, 48 h (100 = growth as untreated, 0 = no growth, -100 = all killed)
Settings in all cases: 10 µM unless noted
[1] = system: NCI-H23 lung
[2] = system: NCI-H226 lung
[3] = system: NCI-H322M lung
[4] = system: HOP-62 NSCLC
[5] = system: NCI-H460 lung
[6] = system: HOP-92 NSCLC
[7] = system: A549/ATCC NSCLC
[8] = system: 786-0 renal
[9] = system: COLO 205 colon

COC(=O)Nc1ccc2ccc3c(NC(=O)OC)ccc4ccc1c2c43 (tested in a mixture with another compound)
growth [1]: 65%
growth [2]: 83.3%
growth [3]: 65%
growth [4]: 48.5%
growth [5]: 26.5%
growth [6]: 9.3% (active)
growth [7]: 41.2%
growth [8]: 60%
growth [9]: 30.8%

Clc1ccc2[nH]cc(-c3cncn3CCc3ccccc3)c2c1
growth [1]: 45.6%
growth [2]: 47.9%
growth [3]: 65.5%
growth [4]: 50.8%
growth [5]: 68.5%
growth [6]: 28%
growth [7]: 59.7%
growth [8]: 62.9%
growth [9]: 44.3%

CC(C)Cn1cnc2c(NCn3nc(-c4cc(Cl)cc(Cl)c4Cl)n(/N=C/c4ccc(Cl)cc4)c3=S)nc3ccccc3c21
growth [1]: 80.9%
growth [2]: 73.4%
growth [3]: 81.6%
growth [4]: 79.4%
growth [5]: 99.1%
growth [6]: 45%
growth [7]: 77.9%
growth [8]: 90.7%
growth [9]: 94.6%

CN1CCN(c2nc3scc(-c4ccccc4)c3c(=O)[nH]2)CC1
growth [1]: 100%
growth [2]: 98.6%
growth [3]: 90.3%
growth [4]: 103%
growth [5]: 108%
growth [6]: 98.5%
growth [7]: 99%
growth [8]: 98.3%
growth [9]: 99%

CC(=O)N1N=C(c2ccc(Nc3nc(NCCO)nc(NCCO)n3)cc2)CC1c1ccc(Cl)cc1 (configuration not stated)
growth [1]: 95.6%
growth [2]: 103%
growth [3]: 89.3%
growth [4]: 93.7%
growth [5]: 101%
growth [6]: 109%
growth [7]: 78.6%
growth [8]: 89%
growth [9]: 102%

O=C(CNC(=O)c1cccc2ccccc12)Nc1ccccc1Oc1ccc(O)cc1
growth [1]: 37.2% [5 µM]
growth [2]: 62.7% [5 µM]
growth [3]: 41.3% [5 µM]
growth [4]: 35.7% [5 µM]
growth [5]: 14.5% [5 µM]
growth [6]: 77.5% [5 µM]
growth [7]: 27.4% [5 µM]
growth [8]: 29.3% [5 µM]
growth [9]: 5.7% [5 µM] (active)

O=C1C2C(C(=O)N1CC[Se][Se]CCN1C(=O)C3C(C1=O)[C@H]1C=C[C@@H]3C1)[C@H]1C=C[C@@H]2C1 (some centres not stated)
growth [1]: -9.33% (active)
growth [2]: -46.9% (active)
growth [3]: 2.77% (active)
growth [4]: -80.1% (active)
growth [5]: -14.9% (active)
growth [6]: -74.4% (active)
growth [7]: -28.4% (active)
growth [8]: -84% (active)
growth [9]: -86.6% (active)

Cc1cc(C)nc(NS(=O)(=O)c2ccc(Nc3nc4nc(SCc5ccccc5)nc(-c5ccc(O)cc5)c4c(=O)[nH]3)cc2)n1
growth [1]: 106%
growth [2]: 93.8%
growth [3]: 111%
growth [4]: 93.4%
growth [5]: 107%
growth [6]: -9.71% (active)
growth [7]: 98%
growth [8]: 97%
growth [9]: 103%

Nc1nc(NC2CC2)c2ncn(C3C=CC(CO)C3)c2n1 (configuration not stated)
growth [1]: 107%
growth [2]: 91.4%
growth [3]: 94%
growth [4]: 104%
growth [5]: 118%
growth [6]: 97%
growth [7]: 108%
growth [8]: 107%
growth [9]: 121%

COc1cc(/C=C/C(=O)c2c(C)n([O-])c3ccc(Cl)cc3[n+]2=O)cc(OC)c1OC
growth [1]: 81.7%
growth [2]: 80.7%
growth [3]: 90.5%
growth [4]: 110%
growth [5]: 64.3%
growth [6]: 78.6%
growth [7]: 71.7%
growth [8]: 94.4%
growth [9]: 86.8%

COC(=O)[C@H](Cc1cn(C)cn1)NC(=O)[C@@H](NC(=O)Nc1cc(C(F)(F)F)cc(C(F)(F)F)c1)C(C)C
growth [1]: -77.2% [100 µM] (active)
growth [2]: -52.3% [100 µM] (active)
growth [3]: -90.4% [100 µM] (active)
growth [4]: -98.6% [100 µM] (active)
growth [5]: -45.9% [100 µM] (active)
growth [6]: -96.6% [100 µM] (active)
growth [7]: -73% [100 µM] (active)
growth [8]: -90.6% [100 µM] (active)
growth [9]: -94.4% [100 µM] (active)

Nc1ccc2c(c1)Cc1cc(Cl)c(Cl)cc1-2
growth [1]: 68.1%
growth [2]: 92.3%
growth [3]: 60.5%
growth [4]: 86.5%
growth [5]: 52.6%
growth [6]: 67.8%
growth [7]: 59.1%
growth [8]: 59.7%
growth [9]: 85.1%

Cc1ccc(/C=C(/C#N)n2nnc3ncccc32)cc1
growth [1]: -1.23% (active)
growth [2]: 32.1%
growth [3]: 28.2%
growth [4]: 20.5%
growth [5]: -14% (active)
growth [6]: -19.5% (active)
growth [7]: 2.14% (active)
growth [8]: 5.6% (active)
growth [9]: -45.3% (active)

CCN(CC)CCCCCCCNc1c2ccc(Cl)cc2nc2ccc(OC)cc12
growth [1]: -24.3% (active)
growth [2]: -18.2% (active)
growth [3]: -35% (active)
growth [4]: -49.2% (active)
growth [5]: -67.6% (active)
growth [6]: -62.1% (active)
growth [7]: -37.9% (active)
growth [8]: -57.5% (active)
growth [9]: -92.5% (active)

CCC(=O)Nc1cc2c(cc1Cl)-c1ccccc1C2
growth [1]: 89.1%
growth [2]: 81.7%
growth [3]: 106%
growth [4]: 97.6%
growth [5]: 98.2%
growth [6]: 76.9%
growth [7]: 94.2%
growth [8]: 91.5%
growth [9]: 99.4%

COC(=O)C1=CCC(n2cnc3c(N)ncnc32)O1 (configuration not stated)
growth [1]: 92%
growth [2]: 87.5%
growth [3]: 94.4%
growth [4]: 94.3%
growth [5]: 121%
growth [6]: 89.9%
growth [7]: 96.5%
growth [8]: 107%
growth [9]: 103%

CCCCCCCCN(CCO)CCCCCCCC
growth [1]: 103%
growth [2]: 92.8%
growth [3]: 96.1%
growth [4]: 103%
growth [5]: 106%
growth [6]: 97%
growth [7]: 99.7%
growth [8]: 101%
growth [9]: 107%

O=c1c2c(=NCCCN3CCCC3)cc3c(=O)n(CCCN4CCCC4)c(=O)c4c(NCCCN5CCCC5)cc(c(O)n1CCCN1CCCC1)c2c4-3
growth [1]: -2.37% (active)
growth [2]: -26.3% (active)
growth [3]: -29.5% (active)
growth [4]: -13.7% (active)
growth [5]: -32.1% (active)
growth [6]: 0.433% (active)
growth [7]: 7.79% (active)
growth [8]: -13.9% (active)
growth [9]: -68.4% (active)

COc1cccc(N2CCN(c3cccc(C)n3)CC2)c1
growth [1]: 103%
growth [2]: 105%
growth [3]: 103%
growth [4]: 87.7%
growth [5]: 117%
growth [6]: 79.2%
growth [7]: 95.6%
growth [8]: 99.6%
growth [9]: 123%

c1ccc(-c2oc(-c3ccccc3)c3ccccc23)cc1
growth [1]: 99.2%
growth [2]: 104%
growth [3]: 118%
growth [4]: 98.2%
growth [5]: 102%
growth [6]: 78.7%
growth [7]: 99%
growth [8]: 101%
growth [9]: 105%

CCCCOP(=O)(OCCCC)C(C(=O)OCC)C(CC(=O)OCC)C(=O)OCC (configuration not stated)
growth [1]: 134%
growth [2]: 99.1%
growth [3]: 107%
growth [4]: 104%
growth [5]: 109%
growth [6]: 48.4%
growth [7]: 103%
growth [8]: 106%
growth [9]: 107%

N#CSCC1CC(O)(c2ccccc2)C(c2ccccc2)C(c2ccc(Cl)cc2)O1 (configuration not stated)
growth [1]: -78.6% (active)
growth [2]: 19.7%
growth [3]: 52.3%
growth [4]: 5.71% (active)
growth [5]: -68.7% (active)
growth [6]: -29.6% (active)
growth [7]: -53.7% (active)
growth [8]: -74.3% (active)
growth [9]: -98.3% (active)

COc1cc(C(=O)c2cc3c(cc2C)OCO3)cc(OC)c1OC
growth [1]: 28%
growth [2]: 45.4%
growth [3]: 36%
growth [4]: 40.8%
growth [5]: 8.71% (active)
growth [6]: 37.4%
growth [7]: 17.8%
growth [8]: 51.3%
growth [9]: -49.9% (active)

CCCCCCCSc1ncnc2[nH]ncc12
growth [1]: 93.9%
growth [2]: 77.4%
growth [3]: 93.9%
growth [4]: 95.7%
growth [5]: 103%
growth [6]: -2.1% (active)
growth [7]: 101%
growth [8]: 76.3%
growth [9]: 93.9%

CCOC(CNCc1cc(C)c2[nH]c3ccccc3c2c1C)OCC
growth [1]: 82.2%
growth [2]: 70%
growth [3]: 83.2%
growth [4]: 98.1%
growth [5]: 89.1%
growth [6]: 64.1%
growth [7]: 81%
growth [8]: 65%
growth [9]: -25.4% (active)

O=C1c2cccc3c([N+](=O)[O-])ccc(c23)C(=O)N1CCCCl
growth [1]: -74.8% [100 µM] (active)
growth [2]: -54.1% [100 µM] (active)
growth [3]: -96.2% [100 µM] (active)
growth [4]: -92.4% [100 µM] (active)
growth [5]: -34.7% [100 µM] (active)
growth [6]: -82.5% [100 µM] (active)
growth [7]: -73.7% [100 µM] (active)
growth [8]: -83.8% [100 µM] (active)
growth [9]: -80.4% [100 µM] (active)

Cc1sc2nc(NCCc3cccs3)[nH]c(=O)c2c1C
growth [1]: 98.5%
growth [2]: 83.2%
growth [3]: 104%
growth [4]: 68.4%
growth [5]: 95.7%
growth [6]: 93.3%
growth [7]: 58.7%
growth [8]: 81.6%
growth [9]: 91%

COc1ccc([N+](=O)[O-])c(S(=O)(=O)c2ccc(Cl)cc2)n1
growth [1]: 81.9%
growth [2]: 91.2%
growth [3]: 106%
growth [4]: 95.2%
growth [5]: 98.1%
growth [6]: 63.1%
growth [7]: 99.2%
growth [8]: 70.1%
growth [9]: 25.2%

From PubChem BioAssay (NCI)
